An excerpt weighted towards active compounds, which were near 2.2% of everything screened.
LDHA block = inhibitors of human lactate dehydrogenase A; P00338; purified LDHA, NADH/diaphorase-resazurin fluorescence; hits give low values; activity change, % (values are at about 110 or 230 µM); 480,000 tested, 0.15% active; AID 1347041; in the data active = activity change below about -30%; inconclusive = mostly about -25% to -30%;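 note: plate controls were DMSO wells for no effect and wells without enzyme for full effect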
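Resorufin fluorescence (ex540/em590), read at 0 and 20 min after diaphorase/resazurin addition, reports the NADH left after a 5 min room-temperature reaction of 2 nM human LDH5 with 0.06 mM NADH and 0.2 mM pyruvate.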
ATXN2 expr inh = reduces ATXN2 reporter expression in HEK-293 cells. 360,000 tested, 0.72% active. Potency, µM (series often up to 57 µM), for the others: top-dose activity change, negative = inhibition, usual class: inhibitors. HEK-293 ATXN2-luciferase reporter, luminescence, 24 h. AID 1745845; note: potency is the fitted concentration of half-maximal effect; % is set by controls: 0 for no effect and ±100 for the full control effect; nearly all actives have a fitted effect of over 55% in size
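qHTS (up to 57 uM final) was run with 24 h compound exposure of reporter cells at 37 °C. Each well was multiplexed: SteadyGlo luminescence measured ATXN2-luciferase expression after a fluorogenic Gly-Phe-AFC viability readout (25 uM final).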
IDH1 R132H inh = blocks human mutant IDH1 R132H enzyme | O75874 | IDH1-R132H enzyme, NADPH consumption, diaphorase/resazurin fluorescence | Potency, µM (top dose mostly 76.6 µM), inactives show at the top dose activity change, negative = inhibition, usual class: inhibitors | 390,000 tested, 0.093% active; note: potency is the fitted concentration of half-maximal effect; % is set by controls: 0 for no effect and ±100 for the full control effect; nearly all actives have a fitted effect of over 65% in size
Target sequence (O75874 whole entry R132H, stated change not applied): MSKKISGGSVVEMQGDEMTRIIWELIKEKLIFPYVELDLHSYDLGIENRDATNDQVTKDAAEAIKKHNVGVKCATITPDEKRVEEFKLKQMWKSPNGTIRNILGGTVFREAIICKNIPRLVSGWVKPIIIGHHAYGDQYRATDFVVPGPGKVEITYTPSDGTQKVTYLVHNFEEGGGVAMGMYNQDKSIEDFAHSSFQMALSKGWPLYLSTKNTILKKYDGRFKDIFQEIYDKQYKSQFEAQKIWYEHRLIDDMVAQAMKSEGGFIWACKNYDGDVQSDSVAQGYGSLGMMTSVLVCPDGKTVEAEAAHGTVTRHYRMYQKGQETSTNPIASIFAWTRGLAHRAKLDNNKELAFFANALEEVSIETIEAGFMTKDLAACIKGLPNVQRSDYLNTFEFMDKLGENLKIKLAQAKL
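IDH1-R132H (0.5 ug/mL) preincubated 30 min with compound, then NADPH (0.016 mM) and alpha-KG (2 mM) added; 80 min at RT, pH 7.5. Remaining NADPH coupled via diaphorase/resazurin to fluorescence (540/590 nm); concentration-response curves normalized to no-enzyme control.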
HepG2 tox = kills HepG2 cells in TGF-b inhibitor counter-screen; HepG2 CAGA-GFP viability, ATP luminescence, 18 h; Potency, µM (highest dose often 46.1 µM), for the others: at the highest dose activity change, negative = cytotoxicity, actives largely listed as cytotoxic; 410,000 tested, 0.76% active; AID 588856; note: potency is the fitted concentration of half-maximal effect
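HepG2 CAGA-GFP cells (1000/well, DMEM with 1% FBS) received compound, then TGF-beta at 500 pg/mL final, and were incubated 18 hours at 37 degrees C. Viability was read by CellTiter-Glo luminescence. Media-only wells were set as complete cell-killing and DMSO as no toxicity.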
TGFb inhibitor = blocks TGF-b signaling; HepG2 CAGA-GFP TGF-b/SMAD3 reporter, GFP fluorescence, 18 h; TGF-beta stimulated, 500 pg/mL final; AID 588855; 410,000 tested, 1.2% active; Potency, µM (series often up to 46.1 µM), for inactives: top-dose activity, negative = inhibition, actives largely listed as inhibitors; note: potency is the fitted concentration of half-maximal effect; % is set by controls: 0 for no effect and ±100 for the full control effect; nearly all actives have a fitted effect of over 65% in size
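Inhibition was scored as loss of TGF-beta-induced (500 pg/mL final, 18 hours, 37 degrees C) GFP in HEPG2 cells carrying a CAGA-GFP reporter, in DMEM with 1% FBS. Well GFP was summed per cell; Activity was normalised to unstimulated and stimulated DMSO wells, then concentration-response fitting.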
ATXN viability = viability counter-screen for ATXN expression inhibitors | Potency, µM (doses to about 56.7 µM), actives largely listed as cytotoxic | 400,000 tested, 0.49% active | S2 cells (HEK-293 line with an ATXN2-luciferase reporter) viability, CellTiter-Fluor protease fluorescence, 24 h; note: potency is the fitted concentration of half-maximal effect; nearly all actives have a fitted effect of over 40% in size
IDH1 autofl = interferes with resorufin fluorescence in IDH1 counter-screen; shares compounds with IDH1 R132H inh; Resorufin detection reagent fluorescence interference, cell-free; 750 tested, under 10 active; inhibition of signal, % at 51.2 µM;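 note: 0% = wells with normal resorufin and full inhibition = wells lacking resorufin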
IDH1 WT = wild-type IDH1 (human) inhibition counterscreen. Potency, µM (top dose mostly 115 µM), inactives show at the top dose activity change, negative = inhibition, most hits filed as inhibitors. WT IDH1 enzyme, NADPH diaphorase/resazurin fluorescence. shares compounds with IDH1 R132H inh. 750 tested, 9% active;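 note: potency is the fitted concentration of half-maximal effect; 0% = full WT IDH1 enzyme control and full inhibition = no enzyme wells; nearly all actives have a fitted effect of over 55% in size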
Target sequence (O75874 whole entry, looked up): as the sequence (O75874 whole entry R132H, stated change not applied) above, with H132R counted along it
IDH1 R132H conf = mutant IDH1 (human) inhibition, confirmed | Potency, µM (titrated, usually from 76.6 µM), for the others: at the top dose activity change, negative = inhibition, usual class: inhibitors | AID 624002 | IDH1 R132H enzyme, NADPH diaphorase/resazurin fluorescence | 750 tested, 83% active | shares compounds with IDH1 R132H inh; note: potency is the fitted concentration of half-maximal effect; nearly all actives have a fitted effect of over 50% in size
* hit, by the source's call. Unless noted, calls come from the whole dose curve; as a rule, active = well fitted curve in the direction sought with a large enough effect; inconclusive = small, poorly fitted or top-dose-only effect, or another doubt; inactive = no such curve, though single readings can be large; an effect the other way counts as inactive or inconclusive.

Cc1cc(C)cc(NC(=O)CSc2c(C(C)C)cnc3c2c(=O)n(C)c(=O)n3C)c1 was read as LDHA block -9, IDH1 R132H inh inconclusive, HepG2 tox 2%, TGFb inhibitor -4%, IDH1 autofl -8, IDH1 WT -12% and IDH1 R132H conf -7%.
`Cc1cc(NC(=O)CCC(=O)N(c2cccc(F)c2)C(C(=O)NC2CCCC2)c2ccccc2)no1` (configuration not stated) gave LDHA block -4, ATXN2 expr inh -11%, IDH1 R132H inh 46µM*, HepG2 tox -13%, TGFb inhibitor inconclusive, ATXN viability inactive, IDH1 autofl 0, IDH1 WT -10% and IDH1 R132H conf 16µM*.
Cc1ccc(C2=Nc3ccc(Br)cc3C(c3ccncc3)=NN2)cc1 was read as LDHA block 0, IDH1 R132H inh 15µM*, HepG2 tox 4%, TGFb inhibitor 3%, ATXN viability inactive, IDH1 autofl 8, IDH1 WT 4% and IDH1 R132H conf 22µM*.
COc1ccc(NC(=O)CCS(=O)(=O)c2ccc(Br)s2)cc1 was read as LDHA block -8, ATXN2 expr inh 0%, IDH1 R132H inh -3%, HepG2 tox 6%, TGFb inhibitor 2% and ATXN viability inactive.
CCn1c2ccccc2c2cc(/C=N/n3c(-c4cc(C)[nH]n4)n[nH]c3=S)ccc21 was read as LDHA block -12, ATXN2 expr inh -1%, IDH1 R132H inh inconclusive, HepG2 tox -36%, TGFb inhibitor inconclusive, ATXN viability inactive, IDH1 autofl -8, IDH1 WT -2% and IDH1 R132H conf 14µM*.
`COc1cc(N(C(=O)Cc2cccs2)C(C(=O)NC2CCCCC2)c2cccc(OC)c2OC)ccc1-n1cnnn1` (configuration not stated) gave LDHA block -2, ATXN2 expr inh -1%, IDH1 R132H inh inconclusive, HepG2 tox -9%, TGFb inhibitor -10%, ATXN viability inactive, IDH1 autofl 2, IDH1 WT -2% and IDH1 R132H conf inconclusive.
O=C(Nc1nc(-c2ccccc2)cs1)Nc1ccc(F)cc1F was read as LDHA block -3, ATXN2 expr inh -6%, IDH1 R132H inh 4%, HepG2 tox 3%, TGFb inhibitor 0% and ATXN viability inactive.
For COC(=O)c1ccc(NC(=O)C(c2ccccc2)N2Cc3ccccc3C2=O)cc1 (configuration not stated) the results were LDHA block -14, IDH1 R132H inh inconclusive, HepG2 tox -18%, TGFb inhibitor inconclusive, IDH1 autofl -4, IDH1 WT -1% and IDH1 R132H conf -6%.
For O=P(Cc1ccccc1)(c1ccccc1)c1ccccc1 the results were LDHA block -5, ATXN2 expr inh 2%, IDH1 R132H inh 4%, HepG2 tox 6%, TGFb inhibitor inconclusive and ATXN viability inconclusive.
For CC(=O)N/C(=C/c1ccccc1)c1ccccc1 the results were LDHA block -1, ATXN2 expr inh 1%, IDH1 R132H inh -4%, HepG2 tox 1%, TGFb inhibitor -4% and ATXN viability inactive.
For CCOC(=O)c1c(NC(=O)/C=C\C(=O)O)sc(C)c1-c1ccccc1 the results were LDHA block -5, ATXN2 expr inh inconclusive, IDH1 R132H inh -16%, HepG2 tox 5%, TGFb inhibitor 25% and ATXN viability inactive.
Screening CCCCOC(=O)CSC1=C(C#N)C(c2ccccc2OC)C(C#N)C(=O)N1 (configuration not stated) returned LDHA block -6, ATXN2 expr inh -2%, IDH1 R132H inh inconclusive, HepG2 tox -39%, TGFb inhibitor 11%, ATXN viability inactive, IDH1 autofl -1, IDH1 WT 64% and IDH1 R132H conf 45µM*.
COC(=O)C1=CC(C(=O)c2cccs2)=NN(c2ccc(OC)cc2)C1C(=O)OC (configuration not stated) was read as LDHA block -3, ATXN2 expr inh -6%, IDH1 R132H inh inconclusive, HepG2 tox -30%, TGFb inhibitor -27%, ATXN viability inactive, IDH1 autofl 2, IDH1 WT 1% and IDH1 R132H conf -4%.
Cc1ccc(O)c(-c2n[nH]c3c2C(c2ccccc2F)N(Cc2ccco2)C3=O)c1 (configuration not stated) was read as LDHA block 1, ATXN2 expr inh inconclusive, IDH1 R132H inh inconclusive, HepG2 tox 11µM*, TGFb inhibitor inconclusive, IDH1 autofl -10, IDH1 WT -21% and IDH1 R132H conf 25µM*.
Screening COc1ccc(C2=C(C)C(Nc3cc(Cl)c(OC)cc3OC)=NS2(=O)=O)cc1 returned LDHA block 6.
For CCc1ccc(C(=O)c2cn(Cc3ccc(F)cc3)c3cc(OC)c(OC)cc3c2=O)cc1 the results were LDHA block 0, ATXN2 expr inh inconclusive, IDH1 R132H inh inconclusive, HepG2 tox -13%, TGFb inhibitor inconclusive, ATXN viability 14µM*, IDH1 autofl -4, IDH1 WT 2% and IDH1 R132H conf inconclusive.
`CC(=O)Oc1ccc2c(=O)c(Oc3ccccc3[N+](=O)[O-])coc2c1` gave LDHA block -14, ATXN2 expr inh -1%, IDH1 R132H inh inconclusive, HepG2 tox -25%, TGFb inhibitor -24%, ATXN viability inactive, IDH1 autofl 4, IDH1 WT -13% and IDH1 R132H conf 28µM*.
